Results reported in the supplement of paper PMC10338343.
± gives the standard deviation.

Assays:
[1] = tested on: MILI (PIWIL2) piRISC loaded with L1MC piRNA (26 nt); assay: pre-steady-state target cleavage rate (min^-1); guide: L1MC piRNA 5'p-UAACUAAAUACUAUGCAAGCUGUAGG; higher = faster piRNA-guided slicing of the target;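 further: 1 nM active piRISC with 0.1 nM target library at 33 °C single turnover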
How it was run: (§1)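 Three pooled Cleave-'n-Seq trials supplied the data, with k3 capped at 0.0001 min^-1. In each, […] transcribed, DNA-blocked target RNA library and 1 nM active affinity-purified piRISC with one synthetic guide reacted in HEPES–potassium acetate buffer at 33 °C for 0–8 or 0–960 min, with or without 500 nM GTSF1 partner protein. Uncleaved targets were sequenced and normalised to depth and to weakly complementary targets. A burst-and-steady-state fit provided the pre-steady-state cleavage rate.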

[2] = tested on: EfPiwi piRISC loaded with L1MC piRNA (26 nt); assay: pre-steady-state target cleavage rate (min^-1); auxiliary factor: 500 nM Ephydatia muelleri Gtsf1; guide: L1MC piRNA 5'p-UAACUAAAUACUAUGCAAGCUGUAGG; MIWI and MILI are mouse PIWI proteins and EfPiwi is from a freshwater sponge; tags in brackets are library labels; higher = faster piRNA-guided slicing of the target
How it was run: as §1

[3] = auxiliary factor: 500 nM mouse GTSF1
[4] = auxiliary factor: none (no GTSF1)

| Sequence | pre-steady-state target cleavage rate [1, 3] | pre-steady-state target cleavage rate [1, 4] | pre-steady-state target cleavage rate [2] |
| --- | --- | --- | --- |
| UCCUGCUACUGCUUGCAUAGUAUUAAGUUA | 0.151 ± 0.02 | 0.00322 ± 0.0028 | 0.00584 ± 0.0021 |
| UCCUGCUUCAGCUUGCUUAGUAUUUAGUUA | 0.287 ± 0.011 | 0.00807 ± 0.0021 | 0.0238 ± 0.0068 |
| UCCUGGAUGAGCUUGCAUGGUAUUUAGUUA | 0.195 ± 0.023 | 0.017 ± 0.0046 | 0.0127 ± 0.0045 |
| UCCUGCUUCAGCUUGCAUAGUAUUUUGUUA | 0.144 ± 0.025 | 0.00322 ± 0.0024 | 0.00635 ± 0.0022 |
| UCCUGGAUGUGCUCGCAUAGUAUUUAGUUA | 0.155 ± 0.018 | 0.00981 ± 0.0026 | 0.00512 ± 0.0021 |
| UCCUCCAUACAGCUUGCAUAGUAUUUAGUUA | 0.171 ± 0.021 | 0.00652 ± 0.002 | 0.00733 ± 0.0027 |
| UCCUGGAUGUCCUAUGCAUAGUAUUUAGUUA | 0.0987 ± 0.02 | 0.00575 ± 0.0022 | 0.00508 ± 0.0022 |
| UCCUGGAUGAGCUUGCAAAGUAUUUAGUUA | 0.0794 ± 0.011 | 0.00483 ± 0.0028 | 0.0322 ± 0.0094 |
| UCCUGGAACAGCUUGCAUAGUAUUGUAGUUA | 0.151 ± 0.02 | 0.00351 ± 0.0026 | 0.00741 ± 0.0027 |
| UCCUGGUACAGGUUGCUUAGUAUUUAGUUA | 0.328 ± 0.022 | 0.0176 ± 0.0042 | 0.00576 ± 0.003 |
| UCCUGCUACAACUUGCAUAGUAUUUAGUUA | 0.247 ± 0.023 | 0.00739 ± 0.0024 | 0.00776 ± 0.0029 |
| UCCUCCAACAGCUUGCAAAGUAUUUAGUUA | 0.155 ± 0.01 | 0.00656 ± 0.0019 | 0.0132 ± 0.0038 |
| UCCUGGAUCAGCUUGCAUAGUAUUUAGUGUA | 0.271 ± 0.023 | 0.00832 ± 0.0026 | 0.0168 ± 0.0061 |
| UCCUGGAUGAGCUUGCAUAGUAAUUUAGUUA | 0.0721 ± 0.0082 | 0.00789 ± 0.0023 | 0.00357 ± 0.0029 |
| UCCUCCUUCAGCUUGCAUAGUAUUUAGUUA | 0.297 ± 0.019 | 0.0116 ± 0.0026 | 0.158 ± 0.041 |
| UCCUCCUACAGGAUGCAUAGUAUUUAGUAA | 0.23 ± 0.017 | 0.00422 ± 0.0022 | 0.0119 ± 0.0048 |
| UCCUGGUACAGCUUGCAUAGUAUAUUAGUUA | 0.26 ± 0.039 | 0.0117 ± 0.0038 | 0.00489 ± 0.0026 |
| UCCUGGUACAGGAAGCAUAGUAUUUAGUUA | 0.223 ± 0.025 | 0.00538 ± 0.0026 | 0.00248 ± 0.0023 |
| UCCUGGUACACCUUGCUUAGUAUUUAGUUA | 0.134 ± 0.024 | 0.0117 ± 0.0037 | 0.00384 ± 0.0027 |
